Results as given in the supplement of paper PMC11732987, “Enantioselective OTUD7B fragment discovery through chemoproteomics screening and high-throughput optimisation” (Communications Chemistry, 2025).
Values without a mark were called inactive.

What was measured:
Test in all cases: log2 ratio of Biotin-Ahx-Ub-VS probe labelling (fragment/DMSO); higher = less target engagement (more negative = stronger competition), active = hit call of the paper (q ≤ 0.05, log2 ratio ≤ -1)
Settings in all cases: compound concentration: 200 uM; treatment time: 3 h
UniProt O00507 = molecular target: UniProt O00507
UniProt O00507, sequence (O00507 whole entry, the tested form may be a part): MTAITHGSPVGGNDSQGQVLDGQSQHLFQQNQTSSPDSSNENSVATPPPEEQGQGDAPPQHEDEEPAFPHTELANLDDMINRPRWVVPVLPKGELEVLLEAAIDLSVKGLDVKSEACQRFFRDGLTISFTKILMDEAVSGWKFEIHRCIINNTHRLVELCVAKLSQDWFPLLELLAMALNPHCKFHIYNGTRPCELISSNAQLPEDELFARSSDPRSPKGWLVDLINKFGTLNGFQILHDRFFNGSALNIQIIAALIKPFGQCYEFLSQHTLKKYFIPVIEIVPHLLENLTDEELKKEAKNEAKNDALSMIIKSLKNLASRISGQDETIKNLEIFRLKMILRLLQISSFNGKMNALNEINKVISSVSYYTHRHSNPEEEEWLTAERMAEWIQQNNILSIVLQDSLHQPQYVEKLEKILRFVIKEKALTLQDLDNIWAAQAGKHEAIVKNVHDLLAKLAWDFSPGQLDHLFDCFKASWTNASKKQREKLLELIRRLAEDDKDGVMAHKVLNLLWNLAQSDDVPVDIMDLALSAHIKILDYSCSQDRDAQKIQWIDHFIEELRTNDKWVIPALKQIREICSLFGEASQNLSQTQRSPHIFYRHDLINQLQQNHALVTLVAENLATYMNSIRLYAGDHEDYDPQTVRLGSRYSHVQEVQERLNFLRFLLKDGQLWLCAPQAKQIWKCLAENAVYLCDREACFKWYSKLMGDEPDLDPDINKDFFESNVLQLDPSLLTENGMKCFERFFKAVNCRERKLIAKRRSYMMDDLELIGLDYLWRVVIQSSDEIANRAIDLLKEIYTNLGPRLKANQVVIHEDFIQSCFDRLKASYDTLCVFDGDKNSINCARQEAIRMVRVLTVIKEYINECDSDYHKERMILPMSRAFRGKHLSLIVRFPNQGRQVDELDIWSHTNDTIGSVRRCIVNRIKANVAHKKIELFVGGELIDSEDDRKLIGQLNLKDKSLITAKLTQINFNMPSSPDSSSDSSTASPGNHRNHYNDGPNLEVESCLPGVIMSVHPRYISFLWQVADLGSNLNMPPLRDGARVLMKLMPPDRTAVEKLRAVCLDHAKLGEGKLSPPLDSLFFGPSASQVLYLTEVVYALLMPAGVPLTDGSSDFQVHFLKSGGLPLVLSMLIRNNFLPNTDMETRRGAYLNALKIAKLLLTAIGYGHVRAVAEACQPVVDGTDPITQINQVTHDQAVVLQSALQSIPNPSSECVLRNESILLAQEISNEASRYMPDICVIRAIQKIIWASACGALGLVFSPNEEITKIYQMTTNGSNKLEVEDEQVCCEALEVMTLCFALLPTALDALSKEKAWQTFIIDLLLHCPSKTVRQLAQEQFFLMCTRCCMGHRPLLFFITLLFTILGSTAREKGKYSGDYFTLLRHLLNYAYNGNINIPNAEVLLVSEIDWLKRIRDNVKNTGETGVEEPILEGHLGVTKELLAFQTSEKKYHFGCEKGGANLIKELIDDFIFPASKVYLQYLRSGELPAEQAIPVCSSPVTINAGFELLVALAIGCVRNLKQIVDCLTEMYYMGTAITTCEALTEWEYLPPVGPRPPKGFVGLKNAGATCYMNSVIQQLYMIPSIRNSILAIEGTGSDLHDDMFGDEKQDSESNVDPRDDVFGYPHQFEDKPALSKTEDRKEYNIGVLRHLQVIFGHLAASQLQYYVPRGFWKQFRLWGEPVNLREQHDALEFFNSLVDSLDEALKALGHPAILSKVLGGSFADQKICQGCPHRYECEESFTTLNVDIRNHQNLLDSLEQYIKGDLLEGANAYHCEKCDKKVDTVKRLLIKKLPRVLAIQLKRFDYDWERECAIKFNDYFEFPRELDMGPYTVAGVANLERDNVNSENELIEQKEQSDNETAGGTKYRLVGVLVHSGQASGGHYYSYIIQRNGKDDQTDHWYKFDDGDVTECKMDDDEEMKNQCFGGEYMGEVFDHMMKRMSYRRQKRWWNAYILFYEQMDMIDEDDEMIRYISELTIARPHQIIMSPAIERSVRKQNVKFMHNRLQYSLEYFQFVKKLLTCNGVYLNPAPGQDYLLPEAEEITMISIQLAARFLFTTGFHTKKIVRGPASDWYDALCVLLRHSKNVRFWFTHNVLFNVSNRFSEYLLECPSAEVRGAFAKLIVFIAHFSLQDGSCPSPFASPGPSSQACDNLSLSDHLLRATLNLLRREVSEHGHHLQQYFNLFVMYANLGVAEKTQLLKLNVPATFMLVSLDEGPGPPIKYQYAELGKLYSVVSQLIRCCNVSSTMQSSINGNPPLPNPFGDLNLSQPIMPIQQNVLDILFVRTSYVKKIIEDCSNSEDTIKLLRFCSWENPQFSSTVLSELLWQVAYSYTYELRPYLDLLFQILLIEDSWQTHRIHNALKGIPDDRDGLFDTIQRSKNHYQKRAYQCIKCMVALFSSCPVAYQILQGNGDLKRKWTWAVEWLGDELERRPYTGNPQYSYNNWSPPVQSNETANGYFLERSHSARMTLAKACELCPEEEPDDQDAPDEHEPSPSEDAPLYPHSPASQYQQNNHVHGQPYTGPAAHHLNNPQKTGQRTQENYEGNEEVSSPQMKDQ
Summary of the method: (§1)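 Labelled DUBs were enriched with NeutrAvidin, digested with LysC and trypsin, and run by diaPASEF LC-MS/MS. The labelling used Biotin-Ahx-Ub-VS at 0.5 µM final for 1 h on HEK293T lysate (495 µg per sample) previously treated in triplicate with fragment at 200 µM or vehicle for 3 h. Values are average log2 fragment/vehicle ratios by unpaired t-test on global-median-normalised Spectronaut quantities of proteins with ≥2 unique peptides.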

UniProt P51784 = molecular target: UniProt P51784
UniProt P51784, sequence (P51784 whole entry): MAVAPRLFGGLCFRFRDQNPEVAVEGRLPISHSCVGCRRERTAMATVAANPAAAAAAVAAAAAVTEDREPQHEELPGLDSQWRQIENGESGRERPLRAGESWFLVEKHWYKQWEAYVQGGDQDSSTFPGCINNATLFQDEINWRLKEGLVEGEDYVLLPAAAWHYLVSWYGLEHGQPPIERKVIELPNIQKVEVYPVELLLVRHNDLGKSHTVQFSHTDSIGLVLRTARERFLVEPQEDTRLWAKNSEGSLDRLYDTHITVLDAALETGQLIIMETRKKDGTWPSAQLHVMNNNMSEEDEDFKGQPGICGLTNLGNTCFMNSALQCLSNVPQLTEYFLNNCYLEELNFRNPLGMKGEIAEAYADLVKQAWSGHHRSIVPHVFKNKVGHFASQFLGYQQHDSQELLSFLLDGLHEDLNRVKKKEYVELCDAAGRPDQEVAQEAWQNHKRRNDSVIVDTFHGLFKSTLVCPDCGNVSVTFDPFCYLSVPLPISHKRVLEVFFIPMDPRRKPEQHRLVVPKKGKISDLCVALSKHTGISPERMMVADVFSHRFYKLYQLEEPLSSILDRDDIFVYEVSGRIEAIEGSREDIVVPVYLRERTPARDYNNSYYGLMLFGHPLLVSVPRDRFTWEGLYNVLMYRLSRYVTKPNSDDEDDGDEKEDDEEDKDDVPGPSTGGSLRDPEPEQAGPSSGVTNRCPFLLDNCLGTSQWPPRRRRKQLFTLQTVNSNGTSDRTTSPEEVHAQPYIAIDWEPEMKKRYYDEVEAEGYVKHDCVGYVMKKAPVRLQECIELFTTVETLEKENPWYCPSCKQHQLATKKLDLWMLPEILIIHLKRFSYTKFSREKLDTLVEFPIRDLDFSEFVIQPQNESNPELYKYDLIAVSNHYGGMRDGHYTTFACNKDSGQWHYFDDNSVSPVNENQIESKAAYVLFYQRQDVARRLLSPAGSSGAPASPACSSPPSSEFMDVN
Summary of the method: as §1

UniProt Q5T2D3 = molecular target: T1, UniProt Q5T2D3
T1 sequence (whole entry): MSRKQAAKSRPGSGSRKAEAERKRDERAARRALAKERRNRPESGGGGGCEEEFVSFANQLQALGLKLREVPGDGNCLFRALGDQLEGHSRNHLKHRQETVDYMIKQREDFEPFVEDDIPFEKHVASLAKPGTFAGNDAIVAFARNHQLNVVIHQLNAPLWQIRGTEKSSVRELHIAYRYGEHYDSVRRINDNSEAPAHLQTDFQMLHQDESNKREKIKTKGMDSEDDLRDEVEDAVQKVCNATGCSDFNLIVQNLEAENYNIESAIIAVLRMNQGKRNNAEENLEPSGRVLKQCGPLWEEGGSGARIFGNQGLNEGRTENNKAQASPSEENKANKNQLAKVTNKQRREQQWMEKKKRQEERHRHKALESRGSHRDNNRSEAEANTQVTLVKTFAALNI
Summary of the method: as §1

UniProt Q8TE49 = molecular target: T2, UniProt Q8TE49
T2 sequence (whole entry): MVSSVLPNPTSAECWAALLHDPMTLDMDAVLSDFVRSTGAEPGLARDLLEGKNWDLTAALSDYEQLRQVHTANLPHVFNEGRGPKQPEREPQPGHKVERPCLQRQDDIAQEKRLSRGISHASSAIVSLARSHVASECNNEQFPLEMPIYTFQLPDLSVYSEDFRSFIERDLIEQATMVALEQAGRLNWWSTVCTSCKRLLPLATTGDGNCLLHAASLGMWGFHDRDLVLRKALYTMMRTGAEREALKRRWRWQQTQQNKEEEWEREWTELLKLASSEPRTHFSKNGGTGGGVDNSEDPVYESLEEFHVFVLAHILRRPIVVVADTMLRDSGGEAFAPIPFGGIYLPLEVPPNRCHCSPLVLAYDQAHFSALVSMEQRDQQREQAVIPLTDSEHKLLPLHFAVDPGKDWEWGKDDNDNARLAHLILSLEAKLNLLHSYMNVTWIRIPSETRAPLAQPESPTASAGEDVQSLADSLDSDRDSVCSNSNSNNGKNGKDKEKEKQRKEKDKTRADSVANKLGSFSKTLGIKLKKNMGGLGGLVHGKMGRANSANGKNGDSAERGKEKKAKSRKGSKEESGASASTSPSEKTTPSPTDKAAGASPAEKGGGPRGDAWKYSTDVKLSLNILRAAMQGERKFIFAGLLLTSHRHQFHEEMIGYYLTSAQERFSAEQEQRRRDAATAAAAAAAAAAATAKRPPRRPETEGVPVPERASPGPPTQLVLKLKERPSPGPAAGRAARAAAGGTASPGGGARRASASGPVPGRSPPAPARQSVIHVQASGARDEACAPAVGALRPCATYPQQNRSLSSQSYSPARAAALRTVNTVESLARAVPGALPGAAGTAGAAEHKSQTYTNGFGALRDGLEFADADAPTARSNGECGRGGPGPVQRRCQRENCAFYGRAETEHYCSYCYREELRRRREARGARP
Summary of the method: as §1

UniProt Q9P2H5 = molecular target: T3, UniProt Q9P2H5
T3 sequence (whole entry): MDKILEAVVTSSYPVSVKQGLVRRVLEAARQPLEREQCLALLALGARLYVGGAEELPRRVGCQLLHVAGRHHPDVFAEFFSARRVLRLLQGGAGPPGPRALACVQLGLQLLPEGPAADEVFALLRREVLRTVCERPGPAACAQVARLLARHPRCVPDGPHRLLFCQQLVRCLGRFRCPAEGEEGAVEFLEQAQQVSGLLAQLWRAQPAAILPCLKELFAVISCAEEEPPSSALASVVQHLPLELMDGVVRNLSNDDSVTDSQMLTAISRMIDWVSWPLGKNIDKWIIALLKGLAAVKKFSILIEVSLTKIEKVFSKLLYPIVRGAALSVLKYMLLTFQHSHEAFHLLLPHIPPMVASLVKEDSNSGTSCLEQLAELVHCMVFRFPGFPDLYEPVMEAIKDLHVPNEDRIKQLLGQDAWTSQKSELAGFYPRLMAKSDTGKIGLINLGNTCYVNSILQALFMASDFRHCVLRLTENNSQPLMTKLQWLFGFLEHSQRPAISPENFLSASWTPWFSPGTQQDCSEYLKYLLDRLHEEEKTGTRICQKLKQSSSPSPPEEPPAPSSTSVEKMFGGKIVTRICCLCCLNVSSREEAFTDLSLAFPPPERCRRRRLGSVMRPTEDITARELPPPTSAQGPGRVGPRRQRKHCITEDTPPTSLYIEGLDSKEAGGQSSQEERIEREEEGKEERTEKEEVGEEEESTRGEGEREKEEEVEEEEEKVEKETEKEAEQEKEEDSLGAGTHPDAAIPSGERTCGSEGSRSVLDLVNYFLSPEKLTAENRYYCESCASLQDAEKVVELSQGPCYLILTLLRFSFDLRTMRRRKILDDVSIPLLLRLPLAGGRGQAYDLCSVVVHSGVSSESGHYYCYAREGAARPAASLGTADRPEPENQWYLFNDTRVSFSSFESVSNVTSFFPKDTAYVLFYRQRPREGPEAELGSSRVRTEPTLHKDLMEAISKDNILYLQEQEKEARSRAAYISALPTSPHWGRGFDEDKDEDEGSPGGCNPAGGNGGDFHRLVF
Summary of the method: as §1

UniProt Q9UGI0 = molecular target: T4, UniProt Q9UGI0
T4 sequence (whole entry): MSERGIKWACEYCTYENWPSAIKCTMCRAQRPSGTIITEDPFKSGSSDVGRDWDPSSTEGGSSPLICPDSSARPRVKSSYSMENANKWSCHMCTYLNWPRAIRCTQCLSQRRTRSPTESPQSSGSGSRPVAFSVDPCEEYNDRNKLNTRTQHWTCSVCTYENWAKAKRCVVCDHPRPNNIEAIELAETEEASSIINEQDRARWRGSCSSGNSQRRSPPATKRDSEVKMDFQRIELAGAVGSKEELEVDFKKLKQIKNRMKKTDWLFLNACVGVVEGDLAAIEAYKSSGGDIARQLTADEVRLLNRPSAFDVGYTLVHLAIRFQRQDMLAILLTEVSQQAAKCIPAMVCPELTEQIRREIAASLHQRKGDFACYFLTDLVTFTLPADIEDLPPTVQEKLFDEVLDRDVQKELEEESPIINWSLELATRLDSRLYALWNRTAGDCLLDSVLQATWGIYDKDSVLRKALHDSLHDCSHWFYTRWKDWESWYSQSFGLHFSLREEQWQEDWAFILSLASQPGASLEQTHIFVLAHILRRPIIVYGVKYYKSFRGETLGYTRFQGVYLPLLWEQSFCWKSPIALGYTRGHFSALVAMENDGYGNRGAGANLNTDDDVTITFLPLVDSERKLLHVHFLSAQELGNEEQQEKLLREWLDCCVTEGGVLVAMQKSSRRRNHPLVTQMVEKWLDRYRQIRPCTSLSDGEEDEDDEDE
Summary of the method: as §1

YOD1 = molecular target: T5, YOD1 (UniProt Q5VVQ6)
T5 sequence (whole entry): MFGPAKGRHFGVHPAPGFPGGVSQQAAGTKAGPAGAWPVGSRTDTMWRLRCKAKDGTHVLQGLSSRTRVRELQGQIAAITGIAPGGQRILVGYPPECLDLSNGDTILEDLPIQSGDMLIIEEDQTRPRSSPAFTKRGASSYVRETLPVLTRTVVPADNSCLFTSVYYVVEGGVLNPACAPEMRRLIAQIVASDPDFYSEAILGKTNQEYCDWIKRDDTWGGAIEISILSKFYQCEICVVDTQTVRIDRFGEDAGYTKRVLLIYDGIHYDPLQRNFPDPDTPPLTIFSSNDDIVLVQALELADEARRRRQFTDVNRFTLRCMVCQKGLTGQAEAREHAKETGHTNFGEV
Summary of the method: as §1

Compound	log2 ratio of Biotin-Ahx-Ub-VS probe labelling (UniProt O00507)	log2 ratio of Biotin-Ahx-Ub-VS probe labelling (UniProt P51784)	log2 ratio of Biotin-Ahx-Ub-VS probe labelling (UniProt Q5T2D3)	log2 ratio of Biotin-Ahx-Ub-VS probe labelling (UniProt Q8TE49)	log2 ratio of Biotin-Ahx-Ub-VS probe labelling (UniProt Q9P2H5)	log2 ratio of Biotin-Ahx-Ub-VS probe labelling (UniProt Q9UGI0)	log2 ratio of Biotin-Ahx-Ub-VS probe labelling (YOD1)
Cc1ccc(CN(C)C(=O)CCl)o1	0.383	0.146	-0.109	-0.671	-0.321	-0.57	0.384
NS(=O)(=O)c1ccc(Cl)c(NC(=O)CCl)c1	-0.168	0.0886	-0.424	-1.53 (active)	-0.0565	-0.791	-0.361
O=C(CCl)N1CCC(C(=O)N2CCCC2)CC1	-0.126	-0.2	-0.068	-0.199	-0.139	0.0373	0.122
Cl.Cn1ncc2c1CC(NC(=O)CCl)CC2 (stereo not drawn)	0.311	0.0472	-0.0643	-0.377	-0.257	-0.162	0.181
CC(NC(=O)CCl)c1cccc2ccccc12 (stereo not drawn)	0.0439	-0.0702	-0.196	-1.06 (active)	-0.463	-0.905	0.0311
O=C(CCl)N1CCC(O)(Cc2ccc(F)cc2)C1 (stereo not drawn)	-0.253	0.313	-0.16	-0.0913	0.0413	-0.196	0.2
O=C(CCl)N1CCCC1c1ccsc1 (stereo not drawn)	-0.118	-0.115	-0.188	-0.72	-0.412	-1.53 (active)	0.14
O=C(CCl)Nc1nnc(CC(F)(F)F)o1	-0.0948	-6e-05	-0.844	-0.179	-0.149	-0.304	0.0603
CCC(NC(=O)CCl)c1ccc(Cl)cc1 (stereo not drawn)	0.32	0.0791	-0.182	-0.735	-0.319	-0.279	0.188
